# Experimental data as given in PMC7862700, “An all-to-all approach to the identification of sequence-specific readers for epigenetic DNA modifications on cytosine”.
# How the values were obtained:
# Experiment in all cases: DAPPL (digital affinity profiling via proximity ligation, sequencing); 10 mM Tris-HCl pH 7.5, 50 mM NaCl, 1 mM DTT, 4% glycerol, room temperature, 30 min; GST-TFs on glutathione beads, 16-mer random dsDNA library, 0.1% formaldehyde crosslink after washing; high values mean tight binding
# [1] = biological target: T1, FLI1 (Homo sapiens, UniProt Q01543 1-452); conditions: protein: recombinant; tags: N-terminal GST; dsDNA, one strand shown
# T1 sequence: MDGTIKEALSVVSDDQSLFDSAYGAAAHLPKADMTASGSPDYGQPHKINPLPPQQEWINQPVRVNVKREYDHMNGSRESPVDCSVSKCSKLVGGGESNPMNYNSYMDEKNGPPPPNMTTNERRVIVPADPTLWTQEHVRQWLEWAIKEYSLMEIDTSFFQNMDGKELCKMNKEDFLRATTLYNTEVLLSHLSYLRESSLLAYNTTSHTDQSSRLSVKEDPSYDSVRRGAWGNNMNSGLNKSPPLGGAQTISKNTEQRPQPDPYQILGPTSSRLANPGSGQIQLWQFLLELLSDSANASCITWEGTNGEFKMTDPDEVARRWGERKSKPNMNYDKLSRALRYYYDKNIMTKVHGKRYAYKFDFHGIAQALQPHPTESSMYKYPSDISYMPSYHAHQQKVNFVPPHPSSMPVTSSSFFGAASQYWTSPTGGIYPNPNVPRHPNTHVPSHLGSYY
# Outline: (§1)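 Sequencing on an Illumina NextSeq500 followed washing, crosslinking with 0.1% formaldehyde, proximity ligation (BsaI/T4 ligase, 1 h, 37 °C) and PCR amplification of pools that had been incubated for 30 min at room temperature with 200 nmole of a random double-stranded 16-mer DNA library in Tris/NaCl/DTT/glycerol buffer. Each pool held DNA-barcoded human transcription factors, expressed in yeast as GST fusions and captured on glutathione beads, plus a tag-only sample. Binding signal is a hexamer's read frequency for a factor divided by its frequency in the tag-only sample.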
# [2] = biological target: T2, ELK1 (Homo sapiens, UniProt P19419 1-428); conditions: protein: recombinant; tags: N-terminal GST; dsDNA, one strand shown
# T2 sequence: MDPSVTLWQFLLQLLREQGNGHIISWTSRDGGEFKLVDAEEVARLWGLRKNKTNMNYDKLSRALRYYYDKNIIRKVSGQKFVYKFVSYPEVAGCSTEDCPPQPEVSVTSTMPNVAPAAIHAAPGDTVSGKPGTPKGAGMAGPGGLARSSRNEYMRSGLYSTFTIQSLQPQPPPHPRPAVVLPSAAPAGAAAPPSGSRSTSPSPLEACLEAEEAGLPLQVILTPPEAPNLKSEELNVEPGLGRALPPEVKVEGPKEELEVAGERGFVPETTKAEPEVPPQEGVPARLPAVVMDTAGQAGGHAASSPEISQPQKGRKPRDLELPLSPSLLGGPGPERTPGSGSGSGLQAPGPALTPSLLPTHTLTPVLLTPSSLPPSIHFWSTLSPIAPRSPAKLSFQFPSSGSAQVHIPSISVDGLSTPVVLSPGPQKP
# Outline: as §1
# [3] = biological target: T3, GABPA (Homo sapiens, UniProt Q06546 1-454); conditions: protein: recombinant; tags: N-terminal GST; dsDNA, one strand shown
# T3 sequence: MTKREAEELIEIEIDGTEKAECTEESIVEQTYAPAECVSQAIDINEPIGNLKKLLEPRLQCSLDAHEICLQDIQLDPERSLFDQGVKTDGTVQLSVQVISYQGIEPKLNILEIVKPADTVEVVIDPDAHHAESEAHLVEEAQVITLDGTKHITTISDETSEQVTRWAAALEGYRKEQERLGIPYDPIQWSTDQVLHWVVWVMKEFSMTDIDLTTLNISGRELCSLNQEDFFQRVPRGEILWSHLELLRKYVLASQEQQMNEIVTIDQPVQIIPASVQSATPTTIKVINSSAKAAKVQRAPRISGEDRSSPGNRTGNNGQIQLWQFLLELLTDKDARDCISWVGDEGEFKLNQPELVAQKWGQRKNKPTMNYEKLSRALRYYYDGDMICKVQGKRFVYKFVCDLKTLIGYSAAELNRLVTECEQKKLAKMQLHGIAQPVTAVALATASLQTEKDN
# Outline: as §1
# [4] = biological target: T4, ERG (Homo sapiens, UniProt P11308 1-479); conditions: protein: recombinant; tags: N-terminal GST; dsDNA, one strand shown
# T4 sequence: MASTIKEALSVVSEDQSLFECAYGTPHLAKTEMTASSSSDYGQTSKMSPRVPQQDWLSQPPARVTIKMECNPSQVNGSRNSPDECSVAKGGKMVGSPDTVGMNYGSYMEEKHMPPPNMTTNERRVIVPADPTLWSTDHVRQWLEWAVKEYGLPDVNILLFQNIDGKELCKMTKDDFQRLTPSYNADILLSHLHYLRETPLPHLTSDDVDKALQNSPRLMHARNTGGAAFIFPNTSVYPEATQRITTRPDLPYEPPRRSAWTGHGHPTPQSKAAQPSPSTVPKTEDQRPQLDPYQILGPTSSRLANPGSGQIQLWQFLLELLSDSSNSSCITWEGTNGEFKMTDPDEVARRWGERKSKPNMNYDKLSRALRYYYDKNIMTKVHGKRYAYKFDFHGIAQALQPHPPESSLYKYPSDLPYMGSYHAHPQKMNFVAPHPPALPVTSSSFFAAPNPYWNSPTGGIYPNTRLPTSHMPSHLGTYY
# Outline: as §1
# [5] = biological target: ELF1 (Homo sapiens, UniProt P32519 1-619); conditions: protein: recombinant; tags: N-terminal GST; dsDNA, one strand shown
# Outline: as §1
# [6] = biological target: T5, EHF (Homo sapiens, UniProt Q9NZC4 1-300); conditions: protein: recombinant; tags: N-terminal GST; dsDNA, one strand shown
# T5 sequence: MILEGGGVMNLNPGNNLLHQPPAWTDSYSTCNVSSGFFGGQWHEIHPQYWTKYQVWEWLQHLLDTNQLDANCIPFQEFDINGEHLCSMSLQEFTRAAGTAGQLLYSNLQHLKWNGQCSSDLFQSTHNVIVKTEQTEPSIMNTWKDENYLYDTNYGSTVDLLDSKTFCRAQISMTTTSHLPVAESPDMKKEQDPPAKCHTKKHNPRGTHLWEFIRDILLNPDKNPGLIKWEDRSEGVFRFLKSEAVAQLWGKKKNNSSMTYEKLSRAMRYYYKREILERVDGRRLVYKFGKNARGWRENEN
# Outline: as §1
# [7] = biological target: SPI1 (Homo sapiens, UniProt P17947 1-270); conditions: protein: recombinant; tags: N-terminal GST; dsDNA, one strand shown
# Outline: as §1
# [8] = biological target: SPIB (Homo sapiens, UniProt Q01892 1-262); conditions: protein: recombinant; tags: N-terminal GST; dsDNA, one strand shown
# Outline: as §1
# [9] = biological target: T6, ELK3 (Homo sapiens, UniProt P41970 1-407); conditions: protein: recombinant; tags: N-terminal GST; dsDNA, one strand shown
# T6 sequence: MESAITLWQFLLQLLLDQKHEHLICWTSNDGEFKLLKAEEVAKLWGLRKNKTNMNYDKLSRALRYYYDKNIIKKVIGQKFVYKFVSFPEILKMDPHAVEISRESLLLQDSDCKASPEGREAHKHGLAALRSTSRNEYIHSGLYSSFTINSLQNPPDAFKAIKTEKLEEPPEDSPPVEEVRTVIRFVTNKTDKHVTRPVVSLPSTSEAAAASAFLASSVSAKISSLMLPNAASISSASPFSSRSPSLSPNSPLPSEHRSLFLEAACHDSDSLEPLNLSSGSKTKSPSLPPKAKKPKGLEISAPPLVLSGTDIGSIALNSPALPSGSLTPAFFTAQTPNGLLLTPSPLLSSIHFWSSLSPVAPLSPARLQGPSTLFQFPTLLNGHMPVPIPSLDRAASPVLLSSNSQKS
# Outline: as §1
# [10] = biological target: T7, FEV (Homo sapiens, UniProt Q99581 1-238); conditions: protein: recombinant; tags: N-terminal GST; dsDNA, one strand shown
# T7 sequence: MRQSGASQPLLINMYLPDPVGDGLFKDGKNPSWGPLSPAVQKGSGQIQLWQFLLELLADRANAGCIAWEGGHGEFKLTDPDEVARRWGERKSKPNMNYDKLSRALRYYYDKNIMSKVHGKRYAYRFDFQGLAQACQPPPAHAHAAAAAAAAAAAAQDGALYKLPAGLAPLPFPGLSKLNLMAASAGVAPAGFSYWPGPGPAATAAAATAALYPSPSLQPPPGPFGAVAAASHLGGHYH
# Outline: as §1
# [11] = biological target: ETV5 (Homo sapiens, UniProt P41161 1-510); conditions: protein: recombinant; tags: N-terminal GST; dsDNA, one strand shown
# Outline: as §1
# [12] = biological target: HSF1 (Homo sapiens, UniProt Q00613 1-529); conditions: protein: recombinant; tags: N-terminal GST; chain copies: 3; dsDNA, one strand shown
# Outline: as §1
# [13] = biological target: T8, SPIC (Homo sapiens, UniProt Q8N5J4 1-248); conditions: protein: recombinant; tags: N-terminal GST; dsDNA, one strand shown
# T8 sequence: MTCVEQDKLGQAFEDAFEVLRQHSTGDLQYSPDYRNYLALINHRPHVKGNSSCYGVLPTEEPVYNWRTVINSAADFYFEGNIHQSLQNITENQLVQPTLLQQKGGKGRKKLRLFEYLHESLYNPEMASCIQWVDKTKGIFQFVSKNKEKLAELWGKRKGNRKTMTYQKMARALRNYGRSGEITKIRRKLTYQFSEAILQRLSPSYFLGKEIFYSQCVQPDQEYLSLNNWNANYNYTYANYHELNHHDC
# Outline: as §1
# [14] = biological target: ELF4 (Homo sapiens, UniProt Q99607 1-663); conditions: protein: recombinant; tags: N-terminal GST; dsDNA, one strand shown
# Outline: as §1
# [15] = biological target: T9, ELK4 (Homo sapiens, UniProt P28324-2 1-405); conditions: protein: recombinant; tags: N-terminal GST; dsDNA, one strand shown
# T9 sequence: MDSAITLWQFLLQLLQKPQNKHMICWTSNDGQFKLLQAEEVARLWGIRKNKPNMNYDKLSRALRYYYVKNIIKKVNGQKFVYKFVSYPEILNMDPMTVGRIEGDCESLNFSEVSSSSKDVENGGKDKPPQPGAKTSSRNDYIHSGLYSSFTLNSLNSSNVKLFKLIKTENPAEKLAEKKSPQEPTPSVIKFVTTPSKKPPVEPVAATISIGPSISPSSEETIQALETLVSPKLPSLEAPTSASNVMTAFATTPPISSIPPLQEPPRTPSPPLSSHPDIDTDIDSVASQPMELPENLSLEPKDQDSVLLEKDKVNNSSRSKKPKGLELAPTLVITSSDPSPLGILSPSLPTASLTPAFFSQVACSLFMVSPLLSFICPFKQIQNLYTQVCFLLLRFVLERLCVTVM
# Outline: as §1
# [16] = biological target: T10, ETV2 (Homo sapiens, UniProt O00321 1-342); conditions: protein: recombinant; tags: N-terminal GST; dsDNA, one strand shown
# T10 sequence: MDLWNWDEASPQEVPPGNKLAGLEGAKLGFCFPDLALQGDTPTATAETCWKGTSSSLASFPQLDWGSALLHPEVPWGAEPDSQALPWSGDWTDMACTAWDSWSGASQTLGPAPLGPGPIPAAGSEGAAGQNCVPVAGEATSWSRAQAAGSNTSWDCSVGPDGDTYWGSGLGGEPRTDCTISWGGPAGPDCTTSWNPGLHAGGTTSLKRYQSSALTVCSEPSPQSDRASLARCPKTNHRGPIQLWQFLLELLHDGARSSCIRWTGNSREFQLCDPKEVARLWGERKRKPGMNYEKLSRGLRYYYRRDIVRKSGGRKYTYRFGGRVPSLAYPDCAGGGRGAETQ
# Outline: as §1
# [17] = biological target: T11, ELF3 (Homo sapiens, UniProt P78545 1-371); conditions: protein: recombinant; tags: N-terminal GST; dsDNA, one strand shown
# T11 sequence: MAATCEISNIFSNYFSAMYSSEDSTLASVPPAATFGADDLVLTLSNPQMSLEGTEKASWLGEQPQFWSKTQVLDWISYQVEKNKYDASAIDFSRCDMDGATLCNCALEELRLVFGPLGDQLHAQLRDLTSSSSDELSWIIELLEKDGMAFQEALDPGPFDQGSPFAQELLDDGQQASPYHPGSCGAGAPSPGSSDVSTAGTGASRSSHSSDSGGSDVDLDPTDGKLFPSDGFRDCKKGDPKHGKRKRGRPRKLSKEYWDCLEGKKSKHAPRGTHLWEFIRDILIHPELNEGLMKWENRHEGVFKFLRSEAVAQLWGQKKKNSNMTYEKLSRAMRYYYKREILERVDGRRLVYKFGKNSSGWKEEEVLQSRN
# Outline: as §1
# [18] = biological target: CRX (Homo sapiens, UniProt O43186 1-299); conditions: protein: recombinant; tags: N-terminal GST; dsDNA, one strand shown
# Outline: as §1
# [19] = biological target: ETV1 (Homo sapiens, UniProt P50549 1-477); conditions: protein: recombinant; tags: N-terminal GST; dsDNA, one strand shown
# Outline: as §1
# ETV1, sequence (P50549 whole entry): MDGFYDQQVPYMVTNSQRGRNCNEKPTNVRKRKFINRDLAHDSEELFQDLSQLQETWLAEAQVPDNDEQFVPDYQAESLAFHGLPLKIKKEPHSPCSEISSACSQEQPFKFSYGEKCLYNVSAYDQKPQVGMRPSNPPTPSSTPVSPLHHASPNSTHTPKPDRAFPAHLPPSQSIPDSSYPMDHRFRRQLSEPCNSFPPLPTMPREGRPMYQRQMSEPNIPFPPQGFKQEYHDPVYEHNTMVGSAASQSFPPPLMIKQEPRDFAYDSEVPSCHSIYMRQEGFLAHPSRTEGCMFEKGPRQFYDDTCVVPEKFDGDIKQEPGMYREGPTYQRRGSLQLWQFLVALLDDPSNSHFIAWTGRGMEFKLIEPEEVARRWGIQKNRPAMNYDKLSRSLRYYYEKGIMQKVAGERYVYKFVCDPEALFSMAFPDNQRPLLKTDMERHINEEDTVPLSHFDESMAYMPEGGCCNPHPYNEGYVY
# SPIB, sequence (Q01892 whole entry): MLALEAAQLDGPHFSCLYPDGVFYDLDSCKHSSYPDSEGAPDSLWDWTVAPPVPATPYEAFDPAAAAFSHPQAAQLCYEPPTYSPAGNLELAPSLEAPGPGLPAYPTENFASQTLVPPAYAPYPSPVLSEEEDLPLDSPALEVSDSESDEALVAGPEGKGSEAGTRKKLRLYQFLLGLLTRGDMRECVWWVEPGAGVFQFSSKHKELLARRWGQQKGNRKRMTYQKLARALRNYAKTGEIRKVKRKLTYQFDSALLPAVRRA
# ETV5, sequence (P41161 whole entry): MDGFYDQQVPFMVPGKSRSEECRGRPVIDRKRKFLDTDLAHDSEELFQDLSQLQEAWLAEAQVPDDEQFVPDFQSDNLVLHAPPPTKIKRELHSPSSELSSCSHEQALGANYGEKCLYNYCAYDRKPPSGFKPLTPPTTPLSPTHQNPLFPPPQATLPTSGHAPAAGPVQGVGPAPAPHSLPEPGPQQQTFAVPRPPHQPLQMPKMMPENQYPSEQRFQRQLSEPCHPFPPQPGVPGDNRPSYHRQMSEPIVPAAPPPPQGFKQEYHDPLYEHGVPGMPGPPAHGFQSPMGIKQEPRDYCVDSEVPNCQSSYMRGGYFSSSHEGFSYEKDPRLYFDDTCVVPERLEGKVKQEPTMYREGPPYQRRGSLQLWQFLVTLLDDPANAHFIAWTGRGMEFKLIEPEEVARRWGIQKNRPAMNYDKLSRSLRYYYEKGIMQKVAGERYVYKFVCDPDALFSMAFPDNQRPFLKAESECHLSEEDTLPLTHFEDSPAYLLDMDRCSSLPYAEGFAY
# CRX, sequence (O43186 whole entry): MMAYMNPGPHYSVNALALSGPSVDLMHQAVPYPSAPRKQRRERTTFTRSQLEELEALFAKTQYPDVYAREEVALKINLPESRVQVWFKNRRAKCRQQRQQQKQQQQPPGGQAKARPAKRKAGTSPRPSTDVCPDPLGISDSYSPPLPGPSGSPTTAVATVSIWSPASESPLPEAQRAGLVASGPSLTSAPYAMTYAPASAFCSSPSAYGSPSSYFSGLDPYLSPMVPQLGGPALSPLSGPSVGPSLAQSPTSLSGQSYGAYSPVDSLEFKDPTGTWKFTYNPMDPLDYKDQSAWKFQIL
# HSF1, sequence (Q00613 whole entry): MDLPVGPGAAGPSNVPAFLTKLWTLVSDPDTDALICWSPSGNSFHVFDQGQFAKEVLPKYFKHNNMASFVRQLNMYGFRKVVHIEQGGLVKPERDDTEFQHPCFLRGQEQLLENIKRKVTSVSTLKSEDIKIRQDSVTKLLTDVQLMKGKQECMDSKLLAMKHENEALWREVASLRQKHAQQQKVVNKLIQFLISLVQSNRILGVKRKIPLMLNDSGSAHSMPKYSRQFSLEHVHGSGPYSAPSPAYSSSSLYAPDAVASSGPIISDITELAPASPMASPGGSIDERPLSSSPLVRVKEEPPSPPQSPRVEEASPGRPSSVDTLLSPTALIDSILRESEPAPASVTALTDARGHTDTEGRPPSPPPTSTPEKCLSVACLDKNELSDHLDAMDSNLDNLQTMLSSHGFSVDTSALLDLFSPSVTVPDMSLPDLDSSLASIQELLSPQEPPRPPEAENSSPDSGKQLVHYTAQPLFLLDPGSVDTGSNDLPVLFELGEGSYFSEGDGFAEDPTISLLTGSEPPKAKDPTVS
# ELF1, sequence (P32519 whole entry): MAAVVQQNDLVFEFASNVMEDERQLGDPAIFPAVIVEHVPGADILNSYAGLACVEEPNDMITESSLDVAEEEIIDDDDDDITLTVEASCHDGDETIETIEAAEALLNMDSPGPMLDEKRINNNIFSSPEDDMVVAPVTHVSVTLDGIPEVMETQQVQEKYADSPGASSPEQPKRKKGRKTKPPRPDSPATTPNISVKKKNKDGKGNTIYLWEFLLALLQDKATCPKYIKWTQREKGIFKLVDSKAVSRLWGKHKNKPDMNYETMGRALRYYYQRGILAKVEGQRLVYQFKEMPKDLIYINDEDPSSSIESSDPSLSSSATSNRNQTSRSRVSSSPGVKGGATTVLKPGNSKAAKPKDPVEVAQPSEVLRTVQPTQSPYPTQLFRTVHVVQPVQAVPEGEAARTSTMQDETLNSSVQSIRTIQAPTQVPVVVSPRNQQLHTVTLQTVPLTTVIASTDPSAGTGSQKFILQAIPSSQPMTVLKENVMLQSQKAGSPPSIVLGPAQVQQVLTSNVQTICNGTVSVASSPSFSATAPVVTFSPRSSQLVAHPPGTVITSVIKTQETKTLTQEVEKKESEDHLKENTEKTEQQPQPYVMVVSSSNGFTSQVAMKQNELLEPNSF
# ELF4, sequence (Q99607 whole entry): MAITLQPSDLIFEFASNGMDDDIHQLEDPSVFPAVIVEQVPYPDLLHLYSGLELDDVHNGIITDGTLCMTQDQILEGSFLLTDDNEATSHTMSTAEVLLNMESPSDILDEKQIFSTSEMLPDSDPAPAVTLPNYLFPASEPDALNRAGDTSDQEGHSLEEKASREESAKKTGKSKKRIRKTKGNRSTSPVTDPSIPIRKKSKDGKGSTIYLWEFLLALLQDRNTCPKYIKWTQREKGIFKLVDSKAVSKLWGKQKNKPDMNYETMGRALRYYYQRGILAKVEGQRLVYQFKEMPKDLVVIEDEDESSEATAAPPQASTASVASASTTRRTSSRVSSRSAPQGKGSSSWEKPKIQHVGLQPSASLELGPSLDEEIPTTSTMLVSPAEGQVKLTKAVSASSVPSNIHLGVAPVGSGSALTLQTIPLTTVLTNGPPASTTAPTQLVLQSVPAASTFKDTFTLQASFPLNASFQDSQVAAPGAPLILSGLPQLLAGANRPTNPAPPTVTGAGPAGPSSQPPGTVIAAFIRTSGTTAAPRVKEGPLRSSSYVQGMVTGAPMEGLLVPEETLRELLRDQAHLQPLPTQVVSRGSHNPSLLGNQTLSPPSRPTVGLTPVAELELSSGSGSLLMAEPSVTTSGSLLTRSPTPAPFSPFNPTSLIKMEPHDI
sequence,measurement,setting,value
AAGCAT,binding signal,[1],"1.09 fold enrichment (6-mer frequency, TF over GST control)"
same,binding signal,[2],"1.09 fold enrichment (6-mer frequency, TF over GST control)"
same,binding signal,[3],"1.14 fold enrichment (6-mer frequency, TF over GST control)"
same,binding signal,[4],"1.13 fold enrichment (6-mer frequency, TF over GST control)"
same,binding signal,[5],"1.09 fold enrichment (6-mer frequency, TF over GST control)"
same,binding signal,[6],"1.06 fold enrichment (6-mer frequency, TF over GST control)"
same,binding signal,[7],"1.06 fold enrichment (6-mer frequency, TF over GST control)"
same,binding signal,[8],"1.14 fold enrichment (6-mer frequency, TF over GST control)"
same,binding signal,[9],"1.04 fold enrichment (6-mer frequency, TF over GST control)"
same,binding signal,[10],"1.07 fold enrichment (6-mer frequency, TF over GST control)"
same,binding signal,[11],"1.06 fold enrichment (6-mer frequency, TF over GST control)"
same,binding signal,[12],"1.15 fold enrichment (6-mer frequency, TF over GST control)"
same,binding signal,[13],"1.06 fold enrichment (6-mer frequency, TF over GST control)"
same,binding signal,[14],"1.13 fold enrichment (6-mer frequency, TF over GST control)"
same,binding signal,[15],"1.19 fold enrichment (6-mer frequency, TF over GST control)"
same,binding signal,[16],"1.06 fold enrichment (6-mer frequency, TF over GST control)"
same,binding signal,[17],"1.17 fold enrichment (6-mer frequency, TF over GST control)"
same,binding signal,[18],"1.14 fold enrichment (6-mer frequency, TF over GST control)"
same,binding signal,[19],"1.04 fold enrichment (6-mer frequency, TF over GST control)"
